# Shown are actives, neighbours in structure and some others; about 21% of the full set was active somewhere.
# Cycloheximide cs – affects cycloheximide protein synthesis inhibition readout, counter-screen; cell reporter, cycloheximide protein synthesis inhibition counterscreen; max response, %; actives 12% (n = 300,000); in the data active = max response mostly above about 13%, no sharp cut-off; inactive = mostly below about 14%; note: read at 38.3 µM for the half of the compounds with a filed dose; 0% is about no effect
# Shiga toxin inh – Shiga toxin inhibition | Vero cells, Shiga toxin protein synthesis inhibition reporter | inhibition, % at 38.7 µM | actives 9.2% (n = 290,000) | AID 2315; in the data active = inhibition mostly above about 28%, no sharp cut-off; inactive = mostly below about 43%; note: 0% is about no effect
# Pf growth 48h – P. falciparum growth inhibition at 48 hours (one generation); P. falciparum luciferase growth in erythrocytes, 48 h; Potency, µM (doses to about 28.7 µM), without a hit: at the highest dose activity change, negative = inhibition, most hits filed as inhibitors; actives 5.9% (n = 310,000); note: potency is the fitted concentration of half-maximal effect; % is set by controls: 0 for no effect and ±100 for the full control effect
#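 Luciferase-expressing P. falciparum in infected erythrocytes (2% hematocrit, 0.1% parasitemia final) in RPMI 1640/0.5% Albumax were exposed to compound for 48 hours at 37 C, 5% CO2; growth read as luminescence.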
# Pf growth 96h – P. falciparum growth inhibition at 96 hour, primary screen for plastid delayed-death inhibitors. P. falciparum luciferase reporter growth, 96 h. Potency, µM (series often up to 28.7 µM), for the others: top-dose activity change, negative = inhibition, usual class: inhibitors. actives 6.9% (n = 320,000). AID 504834; note: potency is the fitted concentration of half-maximal effect; % is set by controls: 0 for no effect and ±100 for the full control effect
#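 Compounds incubated with erythrocytes infected by luciferase-expressing P. falciparum (2% hematocrit, 0.05% parasitemia final) for 96 hours, 37 C in 5% CO2. Growth inhibition scored as decreased luciferase luminescence.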
# Active calls of the source: *; ? = inconclusive; . = not tested or not shown. Unless noted, calls come from the whole dose curve; as a rule, active = well fitted inhibition curve with a large enough effect; inconclusive = small, poorly fitted or top-dose-only effect, or another doubt; inactive = no such curve, though single readings can be large or run the other way.
SMILES,Cycloheximide cs,Shiga toxin inh,Pf growth 48h,Pf growth 96h
O=C(COC(=O)C1CC(O)CN1S(=O)(=O)c1ccccc1[N+](=O)[O-])c1ccc[nH]1 (stereo not drawn),.,.,-2%,12%
CC1=Nc2cc(C(=O)NCc3ccco3)ccc2Sc2ccc(C)cc21,-1,-12,4.1µM*,1.9µM*
CCCCNC(=S)Nc1cccc(C(C)=O)c1,-3,-7,10%,-8%
CC(=NCCCn1ccnc1)c1c(C)[nH]n(-c2ccc([N+](=O)[O-])cc2)c1=O,2,13,?,48%
Cc1ccc(NC(=O)CCC(=O)N/N=C/c2ccc([N+](=O)[O-])o2)cc1C,-2,-5,7.4µM*,1.9µM*
Cc1ccc(CNC(=O)C2CCC(=O)N(Cc3ccc(Cl)cc3)C2)cc1F (stereo not drawn),10,1,9%,?
Cc1cc(C)n2nc(CNS(=O)(=O)c3ccc(F)c(C)c3)nc2n1,-1,-2,-11%,-5%
Cc1ccc(NC(=O)CCSc2ccccc2)c(C)c1,24*,55*,3%,?
Cc1ccc(Oc2ccc(OCC(=O)NC3CCS(=O)(=O)C3)cc2)cc1 (stereo not drawn),4,-10,?,?
Fc1ccc(NC(=S)N2CCn3cccc3C2c2cccnc2)cc1 (stereo not drawn),-4,-10,?,-16%
Cc1ccc(-c2nnc(-c3ccc(NC(=O)c4ccco4)cc3)o2)cc1,2,19,-29%,?
O/C(=C\c1nc2ccccc2nc1/C=C(\O)c1ccccc1)c1ccccc1,31*,102*,4%,-7%
O=[N+]([O-])c1cccc(-c2c[n+]3c(n2-c2ccccc2)SCC3)c1,1,-7,1µM*,1µM*
CCC1Nc2ncnc(N3CCN(c4ccccc4)CC3)c2N(Cc2ccc(OC)cc2)C1=O (stereo not drawn),.,.,12µM*,12µM*
C/C=C(\C)C(=O)N[C@@H](C)CN1C2=NC[C@H](C(C)C)N2C[C@H]1Cc1ccc(OC)cc1,-4,-10,?,32%
CC(=O)Nc1ccc2oc(-c3ccccc3Br)nc2c1,71*,93*,.,1%
N=c1ccn(Cc2ccc(Cl)c(Cl)c2)cc1,12,-5,0.59µM*,-33%
CCOc1ccc(OCCSc2nc3ccccc3o2)cc1,15*,26,25%,.
COc1ccc(C(=O)NCCc2nnc3ccc(SCC(=O)Nc4ccccc4)nn23)cc1,44*,73*,189%,145%
Oc1ccccc1C(=S)N1CCN(C(=S)c2ccccc2O)CC1,-4,-6,-19%,4%
COc1ccc(-c2csc(Nc3cc(C)ccn3)n2)cc1C,62*,120*,?,-18%
CCN1CCN(c2ccc(S(=O)(=O)N3CCCCC3)cc2NC(=O)c2ccc([N+](=O)[O-])o2)CC1,.,.,13µM*,8.3µM*
CC(c1ccccc1)N1CCN(C(=O)CCl)CC1 (stereo not drawn),-3,2,-15%,?
COc1ccc(C(=O)c2c(C)n(CCN3CCOCC3)c3ccccc23)cc1,.,.,-15%,12µM*
C=CCOc1c(CNc2ccc(C(=O)O)cc2)cccc1OCC,31*,36*,47%,42%
SMILES,Cycloheximide cs,Shiga toxin inh,Pf growth 48h,Pf growth 96h
Cc1ccccc1NC(=O)COC(=O)c1ccc(S(C)(=O)=O)c([N+](=O)[O-])c1,14*,11,-16%,-1%
CC(=O)Nc1ccc(NCC(=O)c2ccccc2)cc1,-2,24,-9%,?
O=C1c2cccc(OCC(=O)N3CCCc4ccccc43)c2CCN1Cc1ccc(F)cc1,2,20,?,10µM*
O=C(C[n+]1cc(-c2ccc(Br)cc2)n2c1CCCCC2)c1ccccc1,-3,-12,1.7µM*,?
C/C(=N/NS(=O)(=O)c1ccc(C(C)(C)C)cc1)c1ccc2c(c1)OCO2,1,-3,54%,62%
CC(=O)c1cccc(NC(=O)c2ccco2)c1,1,39,24%,92%
CN(C)c1cccc(C(=O)NCc2ccc(Cl)cc2)c1,27*,71*,4.1µM*,75%
Fc1ccccc1C1c2[nH]c3ccccc3c2CCN1CCCn1cccn1 (stereo not drawn),-4,4,?,8%
O=S(=O)(Nc1nc2ccccc2s1)c1cnc(Cl)c(Br)c1,10,11,89%,0%
CC(C)C[C@H](NC(=O)[C@H](Cc1ccccc1)NC(=O)CNC(=O)[C@@H](COC(C)(C)C)NC(=O)[C@@H](N)Cc1ccc(O)cc1)C(=O)N[C@H](C(=O)O)[C@@H](C)OC(C)(C)C,-4,-3,.,.
O=C(Nc1ccsc1C(=O)O)c1cccc(C(F)(F)F)c1,61*,77*,.,21%
CC1(CCc2ccccc2)NC(=O)N(CC(=O)N2CC(=O)Nc3ccccc32)C1=O (stereo not drawn),7,14,?,-16%
O=C(Nc1cc(C(F)(F)F)ccc1Cl)C(Sc1nnc(-c2cccs2)o1)c1ccccc1 (stereo not drawn),15*,33*,19%,-12%
